# NS1 function inh: qHTS Assay for Inhibitors of Influenza NS1 Protein Function; Potency, µM (titrated, usually from 46.1 µM), inactives show top-dose activity, positive = more growth; 270,000 tested, 0.4% active; AID 2326, 2010; calls by dose curve; also: potency is read from the fitted curve at half-maximal effect; actives are rising curves; nearly all actives have a fitted effect of over 50% in size
#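 S. cerevisiae expressing influenza A NS1, grown in glucose, washed, then diluted 1:100 into pH 6.0 -URA galactose medium with 23 nl compound. Growth recovery read as OD600; NS1-free strain serves as control.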
# Pf growth 96h: Primary qHTS for delayed death inhibitors of the malarial parasite plastid, 96 hour incubation; P. falciparum luciferase reporter growth, 96 h; Potency, µM (highest dose often 28.7 µM), for the others: at the highest dose activity change, negative = inhibition, hits mostly inhibitors; 320,000 tested, 6.9% active; AID 504834, 2011; also: potency is read from the fitted curve at half-maximal effect; % is scaled to controls: 0 for no effect and ±100 for the full control effect
#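 Luminescence readout: decreased luciferase signal marks inhibited growth of reporter-expressing P. falciparum in infected red cells (2% hematocrit, 0.05% parasitemia final), exposed to compound two generations (96 h, 37 C, 5% CO2).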
# FBPA Giardia inh: qHTS Assay for Inhibitors of Fructose-1,6-bisphosphate Aldolase from Giardia Lamblia | A8B2U2 | purified Giardia FBPA | Potency, µM (titrated, usually from 59.6 µM), without a hit: top-dose activity, negative = inhibition, hits mostly inhibitors | 290,000 tested, 0.71% active | AID 2451, 2010; also: potency is read from the fitted curve at half-maximal effect; % is scaled to controls: 0 for no effect and ±100 for the full control effect; nearly all actives have a fitted effect of over 55% in size
# Target sequence (A8B2U2 whole entry, looked up): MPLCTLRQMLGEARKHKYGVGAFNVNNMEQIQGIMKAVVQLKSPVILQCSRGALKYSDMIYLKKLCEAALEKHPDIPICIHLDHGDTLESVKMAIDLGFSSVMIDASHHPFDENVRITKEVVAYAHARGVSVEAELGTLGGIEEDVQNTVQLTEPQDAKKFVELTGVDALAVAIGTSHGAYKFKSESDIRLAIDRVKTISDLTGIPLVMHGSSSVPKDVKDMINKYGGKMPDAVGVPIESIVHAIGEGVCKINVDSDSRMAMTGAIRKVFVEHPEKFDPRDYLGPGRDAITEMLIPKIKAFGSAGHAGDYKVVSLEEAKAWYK
#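 40 nM FBPA preincubated 10 min at RT with compound (up to 57.5 uM final), then substrate plus GAPDH/TPI/NAD/arsenate coupling and diaphorase/resazurin added. Fluorescence read after 20 min at RT, 525/598 nm.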
# Shiga toxin inh: A qHTS for Small Molecule Inhibitors of Shiga Toxin. Vero cells, Shiga toxin protein synthesis inhibition reporter. inhibition, % at 38.7 µM. AID 2315, 2010. 290,000 tested, 9.2% active; in the data active = inhibition mostly above about 28%, no sharp cut-off; inactive = mostly below about 43%; also: 0% is about no effect
# Cycloheximide cs: Cycloheximide Counterscreen for Small Molecule Inhibitors of Shiga Toxin | AID 2314, 2010 | max response, % | cell reporter, cycloheximide protein synthesis inhibition counterscreen | 300,000 tested, 12% active; in the data active = max response mostly above about 13%, no sharp cut-off; inactive = mostly below about 14%; also: read at 38.3 µM for the half of the compounds with a filed dose; 0% is about no effect
# Pf growth 48h: Primary qHTS for delayed death inhibitors of the malarial parasite plastid, 48 hour incubation; P. falciparum luciferase growth in erythrocytes, 48 h; Potency, µM (titrated, usually from 28.7 µM), for the others: at the highest dose activity change, negative = inhibition, hits mostly inhibitors; 310,000 tested, 5.9% active; also: potency is read from the fitted curve at half-maximal effect; % is scaled to controls: 0 for no effect and ±100 for the full control effect
#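 Parasite viability was followed by luminescence of a genomically integrated firefly luciferase. Cultures held 0.1% parasitemia at 2% hematocrit (final), incubated under 5% CO2 at 37 C.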
# Starred values were filed as active, the others as inactive; ? = inconclusive; / = no result given; ! = not confirmed by another sample; [ ] = remark or other dose. Only some compounds are listed: those with a hit (about 21% of all), similar ones and a draw of the others. Unless noted, calls follow the shape of the dose curve; as a rule, active = well fitted curve in the direction sought with a large enough effect; inconclusive = small, poorly fitted or top-dose-only effect, or another doubt; inactive = no such curve, though single readings can be large; an effect the other way counts as inactive or inconclusive.
SMILES,NS1 function inh,Pf growth 96h,FBPA Giardia inh,Shiga toxin inh,Cycloheximide cs,Pf growth 48h
Cc1nn(C)c(C)c1S(=O)(=O)N1CCC(C(=O)Nc2ccc3c(c2)OCCO3)CC1,-10%,?,-2%,81*,30,/
COc1ccccc1-c1cc(C(=O)NC(C)C)no1,-31%,39%,-2%,83*,34*,119%
COc1ccc2c(c1)O[C@H](c1ccc3c(c1)OCO3)[C@@H](OC(=O)NS(=O)(=O)c1ccc(F)cc1)C2=O,/,/,0%,/,/,/
COc1ccc(CNCc2ccc(OC)c3ccccc23)cc1,3%,2.3µM*,-13%,-8,-2,1%
CCOC(=O)c1c(NC(=O)Cn2nc(C(=O)O)c3ccccc3c2=O)sc2c1CCC(C)C2 (stereo unspecified),1%,35%,-1%,-7,13,-5%
Cc1cccc(COCC(CC(C)C)N2CCN(C(=O)c3ccc(C(C)(C)C)cc3)CCC2=O)c1 (stereo unspecified),-44%,?,2%,47,2,7.4µM*
CCN1CCN(c2ccc(S(=O)(=O)N3CCCCC3)cc2NC(=O)/C=C/c2ccc(OC)c(OC)c2)CC1,/,6.6µM*,/,/,/,6.6µM*
CCN(CC)S(=O)(=O)c1ccc(N2CCCC2)c(NC(=O)c2ccccc2OC)c1,-4%,10µM*,3%,2,2,?
COc1ccc(CCNC(=O)CNC(=O)c2ccc(Br)o2)cc1OC,/,5%,/,/,/,17%
O=C(O)CC1SC(=O)N(CC(=O)c2ccccc2)C1=O (stereo unspecified),12%,-80%,0%,-7,-2,-2%
COc1cc(OC)cc(C(=O)O/N=C(\N)c2ccccn2)c1,-42%,?,1%,116*,51*,?
Cc1noc(C)c1S(=O)(=O)Nc1ccc(C(C)C)cc1,-30%,?,-3%,-5,-3,1%
O=C(Cc1csc(NC(=O)Nc2ccc(Cl)cc2)n1)NCc1ccccn1,/,11%,/,/,/,4%
Cc1cc(O)c(N)c(C)c1Cl,/,?,?,10,5,3.3µM*
O=C(NCC(O)c1ccccc1)c1cccs1 (stereo unspecified),4%,94%,17%,79*,42*,101%
CCCCCNC(=O)c1ccc2c(c1)ncn2-c1ccc(OC)cc1,-5%,21%,14%,-7,7,?
c1ccc2c(N3CCCCC3)nc(N3CCCCC3)nc2c1,-8%,/,-6%,-5,-4,1%
Cc1ccc(NC(=O)c2cccc(NC(=O)/C=C/c3ccco3)c2)cc1C,8%,?,-3%,137*,57*,-23%
Cc1cccc(C(=O)N2CCC(Cc3ccccc3)CC2)c1[N+](=O)[O-],-13%,0.93µM*,6%,-18,-2,-1%
COc1cccc(/C=N/NC(=O)CN2CC(c3ccccc3)CC2=O)c1O (stereo unspecified),-4%,?,-27%,40*,34*,7%
CNc1nc(SCc2ccc(C)cc2)nc2c1CCCC2,-155%,13µM*,-7%,55*,37*,7.4µM*
COc1ccc(CCNC(=O)c2cc(=O)c3cc(C)ccc3o2)cc1OC,-3%,8%,-4%,-5,0,-27%
Cc1cc[c]([Sb]2[O]C([C@H](O)[C@H](O)C(=O)O)[C@@H](CO)[O]2)cc1 (stereo partly specified),2%,/,/,/,/,/
Cc1cc(C)cc(C(=O)O/N=C(\N)c2ccc(Br)cc2)c1,-12%,/,6%,16,12,?
O=[N+]([O-])c1cccc(N(CC(O)CN2CCCCC2)S(=O)(=O)c2ccccc2)c1 (stereo unspecified),10%,?,-1%,-3,-3,-3%
SMILES,NS1 function inh,Pf growth 96h,FBPA Giardia inh,Shiga toxin inh,Cycloheximide cs,Pf growth 48h
O=C(NNC(=S)NC(=O)c1ccco1)c1ccc(F)cc1,-99%,?,2%,17,10*,?
Cc1cccc(C)c1NC(=O)CN1CCN(CC(=O)NCC2(N3CCCCC3)CCCCC2)CC1,/,2%,/,/,/,?
Cc1ccccc1C(=O)Nc1cccc(NC(=S)NC(=O)c2cccs2)c1,-1%,2%,-16%,15,-1,?
O=C(NCCC1=CCCCC1)C(=O)c1c[nH]c2ccccc12,-9%,-13%,0%,49*,26*,44%
CCOc1ccc(CCNC(=O)C2CCCN(c3nn4c(=O)cc(C)nc4s3)C2)cc1 (stereo unspecified),-11%,?,0%,-10,-4,?
CSc1nsc(SCC(=O)Nc2ccc(O)c(C(=O)O)c2)n1,2%,?,-1%,29,-3,-4%
CCOc1ccc(N2C(=O)CC(SCCN)C2=O)cc1 (stereo unspecified),-4%,-10%,-24%,76*,31*,134%
COc1ccccc1N1CCN(C(=O)COc2ccc(C)cc2Br)CC1,-74%,?,1%,43,6,-14%
COc1ccc(/C=C/C(=O)NC(C)C)cc1Br,-6%,?,2%,4,13*,?
Cc1cc(C)c2oc(-c3cccc(N)c3)nc2c1,-52%,67%,-7%,106*,52*,218%
COc1cccc2sc(N3CCN(c4nc5ccccc5s4)CC3)nc12,-4%,0%,-1%,-15,2,-1%
Cc1ccc(N/C=C/C(=O)c2cccs2)cc1,/,?,-11%,17,24,333%
O=C(O)c1ccc(N/N=C/c2ccc(F)c(F)c2)cc1,-31%,174%,6%,35,15*,258%
COc1ccccc1NC(=O)c1cccc(S(=O)(=O)N2CCN(Cc3ccccc3)CC2)c1,/,12µM*,/,/,/,?
c1ccc(-c2cc(-c3nn4c(-c5ccco5)nnc4s3)c3ccccc3n2)cc1,16%,/,6%,-5,-1,3.7µM*
COCCNc1nc(C)nc2c1nc(-c1ccccc1)n2CC1CCN(C)CC1,/,/,3%,/,/,/
NC(=O)c1nn(-c2ccc(Cl)cc2Cl)c(=O)cc1O,/,?,5%,-14,-1,13%
CC(C)(C)C(=O)NCC12C=CC(O1)C1C(=O)N(c3ccccc3)C(=O)C12 (stereo unspecified),-31%,2.1µM*,-1%,7,-1,27%
Cc1ccccc1NC(NC(=O)OCCn1c([N+](=O)[O-])cnc1C)C(Cl)(Cl)Cl (stereo unspecified),12%,-26%,-5%,-7,3,?
CC12CC3CC(C)(C1)CC(C(=O)N1CCCC1)(C3)C2,-17%,12µM*,1%,-12,-4,?
Cc1cccc(OCCCC(=O)Nc2nccs2)c1,-5%,/,3%,-9,1,?
COc1cccc(CN2CC34CCC(CC3S2(=O)=O)O4)c1 (stereo unspecified),/,/,5%,-5,15,/
CCOc1ccc(C(=O)Nc2nnc(S(=O)(=O)N(C)Cc3ccco3)s2)cc1,4%,5%,6%,5,12,24%
O=c1cc(-c2ccccc2O)oc2cc(O)ccc12,/,/,-1%,/,/,/
CCOC(=O)Cn1cc(C=O)c2ccccc21,12%,/,1%,21,-3,3%
Cc1nn(-c2ccccc2)c(N)c1N=Nc1ccccc1,-32%,1%,4%,77*,74*,167%

# Assay outcomes from PubChem BioAssay.
